Hit rate of the full screen: of about 220,000 compounds, about 8,200 (3.7%) were called active. The sample holds actives, similar compounds and a random draw of the others, so the mix is not that of the screen.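 How the source made its calls: active means compounds that reduced the stress-induced luciferase reporter signal by more than about 70% of percent inhibition (limit read from the data); inactive means the rest.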

The nature of the assay: inhibitors of CHOP promoter induction, primary screen, cell-based, unfolded protein response, luciferase reporter (AID 2732).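 Further: 0% = tunicamycin plus vehicle and 100% = wells without tunicamycin.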 The conditions noted are these: CHO-K1 CHOP-promoter luciferase, tunicamycin-induced, 15-18 h; at 10 µM; stronger effect = higher value.
For the compound `O=C1/C(=C/c2ccc3c(c2)OCO3)CCC/C1=C\c1ccc2c(c1)OCO2`, the inhibition – broadly, the change of the read-out against control, counted positive when it falls – was 10.8% (inactive).

With `CCCSc1ncccc1C(=O)O`, the inhibition is -2.65% (inactive).

Turning to `Cn1c(CSCC(=O)Nc2ccccc2)nnc1SCc1ccccc1`, the inhibition is -6.7% (inactive).

In the case of `O=C(NN1C(=O)C2C(C1=O)C1C=CC2C12CC2)c1ccccc1Cl` (stereo not given), the inhibition was 3.92% (inactive).

With `COc1ccc(CCNC(=O)/C(C#N)=C2\N=C(NC(=O)c3cccs3)c3ccccc32)cc1`, the inhibition was 81.3% (active).

As for `Cc1ccc(SCc2c(C(=O)N/N=C/C3CC=CCC3)nnn2-c2nonc2N)cc1` (stereo not given), the inhibition is 36.4% (inactive).

Turning to `NC(=O)C1(C(N)=O)OC1c1ccc(Cl)cc1Cl` (stereo not given), the inhibition is -9.68% (inactive).

On to `O=C(CSc1nnc(-c2ccccn2)n1-c1ccccc1)Nc1ccc2c(c1)OCO2`, for which the inhibition is 14.5% (inactive).

As to `CN(C(=O)Nc1ccc(Cl)cc1)n1cnc2ccccc2c1=O`, the inhibition is 20.1% (inactive).

For `Cc1noc(C)c1CSCC(=O)Nc1nc2ccc(Oc3ccccc3)cc2s1`, the inhibition is 80.2% (active).

As to `S=C(NCC1COc2ccccc2O1)Nc1ccc(Br)cc1` (stereo not given), the inhibition was 81.2% (active).

On to `CSc1nc(-c2ccco2)nn1C(=O)c1ccccc1Cl`, for which the inhibition was 78.2% (active).

Consider `CN1CCN(c2cc3c(cc2F)c(=O)c(C(=O)O)cn3CCF)CC1`, for which the inhibition is 2.99% (inactive).

Turning to `CCOC(=O)CC(=O)CSc1nc(-c2ccccc2)cc(-c2ccc(Cl)cc2)c1C#N`, the inhibition is -3.89% (inactive).

Take `Oc1ccc(/C=N/NC2=NCCCCC2)c(O)c1`: the inhibition is -12.1% (inactive).

In the case of `CC(=O)c1ccc2c(c1)OCCOCCOc1ccc(C(C)=O)cc1OCCOCCO2`, the inhibition is 1.66% (inactive).

In the case of `COC(=O)c1cc(NC(=O)c2cc(C(C)(C)C)nn2Cc2cccc(C)c2)ccc1N1CCOCC1`, the inhibition was 42.8% (inactive).

With `O=C(O)CCC(=O)Nc1nc2ccc([N+](=O)[O-])cc2s1`, the inhibition is -7.8% (inactive).

`O=c1cc(CCl)nc2scc(-c3ccccc3)n12`: the inhibition is -35.4% (inactive).

As to `O=C(CCNc1n[nH]c(=O)[nH]c1=O)N/N=C\c1ccc(Br)cc1`, the inhibition is -14.4% (inactive).

For the compound `CN(CC(=O)Nc1ccc(S(=O)(=O)N2CCCC2)cc1)Cc1ccc(Cl)c(Cl)c1`, the inhibition is 25.8% (inactive).

As for `O=C(COc1cc(Cl)c(Cl)cc1Cl)NC(=O)NC1CCCC1`, the inhibition is 91% (active).

In the case of `Cc1cc(C)c(C)c(S(=O)(=O)N[C@@H](C)C(=O)OC(C)C(=O)NC(N)=O)c1C` (stereo not given in full), the inhibition was -9.66% (inactive).

Take `Cc1nn(-c2ncc(C(F)(F)F)cc2Cl)c(=O)n1-c1ccccc1`: the inhibition is -12.9% (inactive).

As for `CCN(CC(=O)Nc1cccc(S(N)(=O)=O)c1)Cc1nc2ccccc2c(=O)[nH]1`, the inhibition was -6.72% (inactive).

These data come from PubChem BioAssay AID2732 (Emory University Molecular Libraries Screening Center, 2010).
